Shown are actives, neighbours in structure and some others; about 7.3% of the full set was active somewhere.
AmpC no deterg: blocks E. coli AmpC beta-lactamase in detergent-free assay. P00811. AmpC nitrocefin hydrolysis, absorbance 480 nm, 0.0001% Triton. Potency, µM (top dose mostly 57.1 µM), for the others: at the top dose activity change, negative = inhibition, actives largely listed as inhibitors. 0.52% of 330,000 active;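 also: potency is read from the fitted curve at half-maximal effect; plate controls were no compound for no effect and no enzyme for full effect; nearly all actives have a fitted effect of over 20% in size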
Target sequence (P00811 whole entry, looked up): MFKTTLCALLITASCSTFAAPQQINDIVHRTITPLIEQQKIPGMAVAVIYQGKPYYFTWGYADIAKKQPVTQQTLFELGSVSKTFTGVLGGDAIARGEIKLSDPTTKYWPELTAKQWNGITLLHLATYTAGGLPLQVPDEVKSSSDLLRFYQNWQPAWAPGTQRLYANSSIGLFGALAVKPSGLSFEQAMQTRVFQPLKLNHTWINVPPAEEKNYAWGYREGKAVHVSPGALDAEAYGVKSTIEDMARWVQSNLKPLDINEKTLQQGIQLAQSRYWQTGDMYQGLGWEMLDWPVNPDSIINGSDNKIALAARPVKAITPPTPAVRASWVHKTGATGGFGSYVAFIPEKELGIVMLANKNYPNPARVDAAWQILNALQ
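20 mM phosphate pH 7.0 + 0.01% (detergent screen) or 0.0001% Triton X-100; 5.3 nM AmpC reagent; cpd preinc 15 min RT; nitrocefin (800 uM stock) to start; A480 q20 s × 4 min; Activity was normalised to no-enzyme and no-compound control wells.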
AmpC inh detg: blocks E. coli AmpC beta-lactamase in detergent assay. AmpC hydrolysis of nitrocefin, absorbance 480 nm, 0.01% Triton. Potency, µM (series often up to 114 µM), inactives show top-dose activity change, negative = inhibition, actives largely listed as inhibitors. AID 485294. 0.041% of 370,000 active;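 also: potency is read from the fitted curve at half-maximal effect; 0% = no-compound wells and -100% = no-enzyme wells; nearly all actives have a fitted effect of over 25% in size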
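20 mM phosphate pH 7.0 + 0.01% (detergent screen) or 0.0001% Triton X-100; 5.3 nM AmpC reagent; cpd preinc 15 min RT; nitrocefin (800 uM stock) to start; A480 q20 s × 4 min; Activity was normalised to no-enzyme and no-compound control wells.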
HCMV antiviral: inhibitors of human cytomegalovirus; activity change, negative = inhibition, % at 57.5 µM; 4.5% of 410,000 active; HFF cells, HCMV-luciferase reporter, 72 h; hits give low values; in the data active = activity change below about -60%; inconclusive = no clear call, values can overlap the other calls; inactive = above about -39%
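Steps: HFFs plated, 16 h 37C; compounds added; HCMV-luciferase added to MOI 1 PFU/cell; 72 h 37C; OneGlo reagent, 5 min room temperature; luminescence read, normalized to controls.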
FMDV antiviral: foot and mouth disease virus antiviral activity; FMDV antiviral cell-based qHTS; Potency, µM (series often up to 57.9 µM), inactives show at the highest dose activity change, negative = inhibition, most hits filed as inhibitors; 1.2% of 410,000 active; calls by dose curve; tested in HEK293T cells; also: read-out not given here; potency is read from the fitted curve at half-maximal effect; nearly all actives have a fitted effect of over 45% in size
HCV inh: blocks hepatitis C virus. Huh7.5.1 HCVcc-Cre infection, luciferase reporter, 44 h. Potency, µM (highest dose often 41.8 µM), for inactives: at the highest dose activity change, negative = inhibition, most hits filed as inhibitors. 3.4% of 340,000 active. AID 651820; also: potency is read from the fitted curve at half-maximal effect
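Infectious HCVcc-Cre (~0.5 moi) was added to cells just after compound, with cells seeded 4 h earlier at 1,000 per well. Luciferase activity after 44 h culture reported infection; substrate was incubated 15 min at room temperature before reading.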
Numbers without * were called inactive; u = inconclusive; x = no result given; [ ] = another dose, or the depositor's remark. Unless noted, calls follow the shape of the dose curve; as a rule, active = well fitted curve in the direction sought with a large enough effect; inconclusive = small, poorly fitted or top-dose-only effect, or another doubt; inactive = no such curve, though single readings can be large; an effect the other way counts as inactive or inconclusive. Unless noted, % is scaled to controls: 0 for no effect and ±100 for the full control effect.

SMILES	AmpC no deterg	AmpC inh detg	HCMV antiviral	FMDV antiviral	HCV inh
CCCCOc1ccc(C(=O)NCC(=O)N2CCN(Cc3ccc4c(c3)OCO4)CC2)cc1	193%	13%	-68*	0%	u
O=C(c1ccoc1)N1CCN(c2cc(-c3cccc(F)c3)nc3cc(-c4cccc(Cl)c4)nn23)CC1	x	x	-82*	u	x
O=C(CN1CCN(S(=O)(=O)c2ccc(F)cc2)CC1)Nc1ccc(Cl)c(C(F)(F)F)c1	37%	-19%	-39	28µM*	u
COCCCNC(=S)N1CCN(c2nc(-c3ccc(F)cc3)cs2)CC1	139%	-1%	-85*	u	10µM*
COc1cc(CN2CCCC(C(=O)c3ccccc3SC)C2)cc(OC)c1 (stereo not drawn)	30%	-11%	-16	-16%	11µM*
CCOC(=O)c1ccc(NC(=O)Oc2ccccc2)cc1	-24%	-14%	5	3%	13%
O=C(N/N=C/c1ccccn1)c1ccc(Br)o1	-21%	1%	52	48%	5%
Cc1ccc(NC(=O)NCc2cccn2Cc2ccccc2)c(C)c1	x	14%	-9	-18%	x
Cc1sc2ncnc(NCC(O)c3ccccc3)c2c1C (stereo not drawn)	-11%	5%	-74*	-27%	11µM*
CCCCc1ccc(-n2nc3ccc(NC(=O)c4cc5ccccc5o4)cc3n2)cc1	x	13%	-82*	25µM*	x
CCOC(=O)c1cnc2nc(NCc3cccc(Br)c3)[nH]n2c1=O	x	12%	8	-15%	x
COc1cccc(CN(C)CC(=O)Nc2ccccc2C(=O)NC2CC2)c1	-12%	-14%	-13	-10%	u
O=C(Cc1cccc2ccccc12)Nc1ccccc1Br	-13%	-21%	-8	8%	7%
CCN(CC)c1ccc(CNc2ccc3c(c2)ncn3C(C)(C)C)cc1	46%	1%	-68*	26%	-28%
COC(=O)c1ccc(C2c3c(oc4ccc(C)cc4c3=O)C(=O)N2Cc2ccc3c(c2)OCO3)cc1 (stereo not drawn)	x	2%	-109*	9%	x
CCn1c(=O)c2c(nc3n2CCN3c2ccccc2)n(C)c1=O	-19%	-10%	-75*	-12%	u
CCc1c(C(=O)Nc2ccncc2)csc1C	-11%	1%	-100*	u	u
Cc1ccc2[nH]c3c(c2c1)CCc1cn[nH]c1-3	-23%	u	17	43%	14µM*
Cc1ccc(Cl)c(OCC(=O)NCC(c2cccs2)N2CCOCC2)c1 (stereo not drawn)	151%	-10%	-68*	u	13µM*
CCc1ccc(S(=O)(=O)ON2C(=O)c3ccccc3C2=O)cc1	-5%[2.29 µM]	35µM*	u	0%	8%
CC(C)(Oc1ccc(Cl)cc1)C(=O)N1CC2ON=C(c3c(F)cccc3Cl)C2C1 (stereo not drawn)	x	x	-25	x	x
COc1ccc(Oc2ccc(/C=N/NC(=O)c3cccnc3)cc2[N+](=O)[O-])cc1	1%	2%	-80*	0%	u
COC(=O)c1ccccc1NC(=O)c1ccc(NS(C)(=O)=O)cc1	-7%	u	72	-22%	11µM*
COc1ccc(CNCc2ccc(C(=O)O)s2)cc1	x	5%	8	16%	x
CCN(CC)c1ccc(C(=O)NC(=S)N2CCN(Cc3ccc4c(c3)OCO4)CC2)cc1	12%	-3%	-8	-19%	11µM*
SMILES	AmpC no deterg	AmpC inh detg	HCMV antiviral	FMDV antiviral	HCV inh
Cc1cccc(C)c1OCC(=O)Nc1cccc(S(=O)(=O)N2CCCCCC2)c1	x	x	18	-14%	x
O=C(NCCN1C(=O)S/C(=C\c2ccc(OC(F)F)cc2)C1=O)C1=COCCO1	-1%	-13%	x	-14%	11µM*
CCN(CC)C1=CC(=[N+]2CCCC2)CC(C)(C)C1	-10%	u	-95*	u	u
C/C(=N\NC(=O)c1ccc(C)cc1)c1c(C)[nH]n(-c2ccccc2)c1=O	-35%	0%	-92*	17%	2%
COc1ccc(NC(=O)CCCn2c(=S)[nH]c3ccccc3c2=O)cc1	-30%	-19%	3	-7%	u
CCC1(C)Cc2c(sc(NC(=S)NC(=O)c3ccccc3)c2C#N)CO1 (stereo not drawn)	-14%	-14%	7	-2%	7%
COCCNC(=O)C1CCC(Cn2c(=S)[nH]c3ccccc3c2=O)CC1 (stereo not drawn)	0%	3%	2	16%	-24%
CCCCOC(=O)C1[C@H]2C(=O)N(c3ccccc3CC)C[C@]23C=C[C@H]1O3 (stereo partly drawn)	23%	-17%	-12	-9%	20%
CC1(C)CN(C(=S)Nc2ccc(F)cc2F)C1=O	-5%	-4%	25	15%	5%
CCOC(=O)c1c(NC(=O)C2CC(Cl)=CCC2C(=O)O)sc2c1CCCCC2 (stereo not drawn)	-25%	-4%	x	12%	-18%
CC1(C)CC(=O)C2=C(C1)Oc1nc3ccccc3cc1C2C(C#N)C#N (stereo not drawn)	1%	u	122	8.9µM*	u
Cc1cccc(NC(=O)C2CCCN(S(=O)(=O)c3ccc4c(c3)CCCC(=O)N4)C2)c1 (stereo not drawn)	x	19%	12	u	x
CC1(C)Cc2c(sc3c2c(N)nc(=S)n3Cc2ccc(Br)cc2)CO1	-16%	3%	39	-6%	-3%
CCOC(=O)c1cccn1C1C(=O)N(Cc2ccc(C(F)(F)F)cc2)c2ccccc21 (stereo not drawn)	x	x	-5	x	x
COc1ccc(-c2cc(=O)oc3cc(OCC(=O)Nc4ccc(CCO)cc4)ccc23)cc1	-20%	2%	u	u	6%
CCCCn1c(N)c(N(CCOC)C(=O)CSCc2ccc(C)cc2)c(=O)[nH]c1=O	u	-13%	-27	-11%	12%
CCc1ccc(S(=O)(=O)c2c(C(=O)c3ccccc3)cnc3ccc(CC)cc23)cc1	x	12%	-77*	12%	x
COCCCNC(=O)c1nnn2c1nc(N)c1cc(Cl)ccc12	x	x	-5	x	x
CCCn1c(NC(=O)c2ccccc2)nc2ccccc21	-24%	-7%	-15	23%	u
C[C@@H]1CN([C@@H](C)CO)C(=O)c2cc(Br)cnc2O[C@@H]1CN(C)Cc1ccccn1	x	x	8	x	x
CC(C)CN1CCN(C2CCN(C(C)C)CC2)C(CCO)C1 (stereo not drawn)	-15%	2%	x	x	x
NC(=O)C1(N2CCCCC2)CCN(C(=S)Nc2ccc(F)cc2)CC1	-17%	2%	-11	-18%	40%
Cc1ccc(NC(=O)COc2ccccc2)cc1S(=O)(=O)N1CCCCCC1	-20%	u	16	28µM*	u
Clc1ccc2nc(N3CCNCC3)nc(-c3ccccc3)c2c1	63%	-1%	u	-25%	10µM*

High-throughput results (PubChem)
